{
  "source": "the supplement of paper PMC3545927",
  "target": "furin, P09958",
  "sequence (P09958 whole entry, the tested form may be a part)": "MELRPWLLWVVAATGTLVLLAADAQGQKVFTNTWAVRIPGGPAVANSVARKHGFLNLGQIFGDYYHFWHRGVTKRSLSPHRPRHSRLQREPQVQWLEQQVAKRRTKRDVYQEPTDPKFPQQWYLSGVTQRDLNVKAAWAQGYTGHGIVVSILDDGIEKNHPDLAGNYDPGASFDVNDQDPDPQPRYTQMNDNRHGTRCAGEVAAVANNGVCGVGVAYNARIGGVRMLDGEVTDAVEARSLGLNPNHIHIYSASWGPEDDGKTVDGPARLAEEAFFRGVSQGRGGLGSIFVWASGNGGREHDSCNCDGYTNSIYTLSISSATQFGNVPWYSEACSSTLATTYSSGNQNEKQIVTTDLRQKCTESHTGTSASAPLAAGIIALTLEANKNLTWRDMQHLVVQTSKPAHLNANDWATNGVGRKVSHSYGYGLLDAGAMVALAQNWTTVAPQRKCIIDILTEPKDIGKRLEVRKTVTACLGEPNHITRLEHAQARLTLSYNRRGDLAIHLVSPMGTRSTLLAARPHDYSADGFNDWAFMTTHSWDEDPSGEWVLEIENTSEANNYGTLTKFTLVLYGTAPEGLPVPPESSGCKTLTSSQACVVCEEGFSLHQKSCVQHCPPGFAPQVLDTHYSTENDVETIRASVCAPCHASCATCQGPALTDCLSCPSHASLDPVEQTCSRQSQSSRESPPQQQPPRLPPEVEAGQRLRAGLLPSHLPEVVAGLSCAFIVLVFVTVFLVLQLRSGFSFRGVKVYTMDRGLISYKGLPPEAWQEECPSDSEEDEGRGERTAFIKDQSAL",
  "experiment": "furin cleavage Z-score vs untreated control; higher = more cleavage, active = 3.5 or more, inactive = 1 or less, 8 variable residues between constant flanks",
  "outline": "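The cleavage Z-score is the log read count relative to furin-free reactions, lowess-adjusted and scaled by median absolute deviation. Counts came from sequencing DNA released from bead-bound 8-mer peptide–cDNA fusions after digestion with purified furin for 7.5, 15 or 30 min.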",
  "note": "Some of the results follow. The hit rate among all sequences tested is not known here.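 Also: purified furin at 1:10 enzyme:substrate in 50 mM HEPES pH 7.5.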",
  "data": [
    {"sequence": "CAVVCCSMLYAGNASASA", "note": "[HC2065]", "values": [
      {"measurement": "furin cleavage Z-score", "setting": "7.5 min", "value": "-0.464 (inactive)"},
      {"measurement": "furin cleavage Z-score", "setting": "15 min", "value": "-0.469 (inactive)"},
      {"measurement": "furin cleavage Z-score", "setting": "30 min", "value": "-1.46 (inactive)"}
    ]},
    {"sequence": "CATFPINAYTAGNASASA", "note": "[HC1190]", "values": [
      {"measurement": "furin cleavage Z-score", "setting": "7.5 min", "value": "-0.0204 (inactive)"},
      {"measurement": "furin cleavage Z-score", "setting": "15 min", "value": "-1.04 (inactive)"},
      {"measurement": "furin cleavage Z-score", "setting": "30 min", "value": "-0.568 (inactive)"}
    ]},
    {"sequence": "CARAPRDSDAAGNASASA", "note": "[FS-2546]", "values": [
      {"measurement": "furin cleavage Z-score", "setting": "7.5 min", "value": "-0.983 (inactive)"},
      {"measurement": "furin cleavage Z-score", "setting": "15 min", "value": "0.168 (inactive)"},
      {"measurement": "furin cleavage Z-score", "setting": "30 min", "value": "0.352 (inactive)"}
    ]},
    {"sequence": "CARSRRSAFHAGNASASA", "note": "[FS-2819]", "values": [
      {"measurement": "furin cleavage Z-score", "setting": "7.5 min", "value": "8.26 (active)"},
      {"measurement": "furin cleavage Z-score", "setting": "15 min", "value": "9.19 (active)"},
      {"measurement": "furin cleavage Z-score", "setting": "30 min", "value": "8.92 (active)"}
    ]},
    {"sequence": "CARSLRSQIRAGNASASA", "note": "[FS-2309]", "values": [
      {"measurement": "furin cleavage Z-score", "setting": "7.5 min", "value": "0.116 (inactive)"},
      {"measurement": "furin cleavage Z-score", "setting": "15 min", "value": "-1.95 (inactive)"},
      {"measurement": "furin cleavage Z-score", "setting": "30 min", "value": "0.712 (inactive)"}
    ]},
    {"sequence": "CARAPRSPRAAGNASASA", "note": "[FS-3183]", "values": [
      {"measurement": "furin cleavage Z-score", "setting": "7.5 min", "value": "9.2 (active)"},
      {"measurement": "furin cleavage Z-score", "setting": "15 min", "value": "8.63 (active)"},
      {"measurement": "furin cleavage Z-score", "setting": "30 min", "value": "8.05 (active)"}
    ]},
    {"sequence": "CARSRRSYSCAGNASASA", "note": "[FS-3238]", "values": [
      {"measurement": "furin cleavage Z-score", "setting": "7.5 min", "value": "0.584 (inactive)"},
      {"measurement": "furin cleavage Z-score", "setting": "15 min", "value": 1.19},
      {"measurement": "furin cleavage Z-score", "setting": "30 min", "value": 2.38}
    ]},
    {"sequence": "CARSRRSQINAGNASASA", "note": "[FS-2383]", "values": [
      {"measurement": "furin cleavage Z-score", "setting": "7.5 min", "value": 1.8},
      {"measurement": "furin cleavage Z-score", "setting": "15 min", "value": "3.75 (active)"},
      {"measurement": "furin cleavage Z-score", "setting": "30 min", "value": 2.57}
    ]},
    {"sequence": "CARAPRSKVPAGNASASA", "note": "[FS-2251]", "values": [
      {"measurement": "furin cleavage Z-score", "setting": "7.5 min", "value": "0.556 (inactive)"},
      {"measurement": "furin cleavage Z-score", "setting": "15 min", "value": "0.0997 (inactive)"},
      {"measurement": "furin cleavage Z-score", "setting": "30 min", "value": 1.62}
    ]},
    {"sequence": "CARSGRSIINAGNASASA", "note": "[FS-3080]", "values": [
      {"measurement": "furin cleavage Z-score", "setting": "7.5 min", "value": "-0.514 (inactive)"},
      {"measurement": "furin cleavage Z-score", "setting": "15 min", "value": "0.929 (inactive)"},
      {"measurement": "furin cleavage Z-score", "setting": "30 min", "value": 1.74}
    ]},
    {"sequence": "CARSRRSPRAAGNASASA", "note": "[FS-1794]", "values": [
      {"measurement": "furin cleavage Z-score", "setting": "7.5 min", "value": "11.3 (active)"},
      {"measurement": "furin cleavage Z-score", "setting": "15 min", "value": "13.6 (active)"},
      {"measurement": "furin cleavage Z-score", "setting": "30 min", "value": "9.99 (active)"}
    ]},
    {"sequence": "CATGWLAGLFAGNASASA", "note": "[HC378]", "values": [
      {"measurement": "furin cleavage Z-score", "setting": "7.5 min", "value": 1},
      {"measurement": "furin cleavage Z-score", "setting": "15 min", "value": 1.08},
      {"measurement": "furin cleavage Z-score", "setting": "30 min", "value": "0.703 (inactive)"}
    ]},
    {"sequence": "CATTPCSGSCAGNASASA", "note": "[HC1940]", "values": [
      {"measurement": "furin cleavage Z-score", "setting": "7.5 min", "value": "-1.36 (inactive)"},
      {"measurement": "furin cleavage Z-score", "setting": "15 min", "value": "-1.27 (inactive)"},
      {"measurement": "furin cleavage Z-score", "setting": "30 min", "value": "-2.07 (inactive)"}
    ]},
    {"sequence": "CAVQLINTNGAGNASASA", "note": "[HC366]", "values": [
      {"measurement": "furin cleavage Z-score", "setting": "7.5 min", "value": "0.569 (inactive)"},
      {"measurement": "furin cleavage Z-score", "setting": "15 min", "value": "-1.46 (inactive)"},
      {"measurement": "furin cleavage Z-score", "setting": "30 min", "value": "0.762 (inactive)"}
    ]},
    {"sequence": "CARTVVLTESAGNASASA", "note": "[HC1326]", "values": [
      {"measurement": "furin cleavage Z-score", "setting": "7.5 min", "value": "0.659 (inactive)"},
      {"measurement": "furin cleavage Z-score", "setting": "15 min", "value": "0.273 (inactive)"},
      {"measurement": "furin cleavage Z-score", "setting": "30 min", "value": "-0.545 (inactive)"}
    ]},
    {"sequence": "CAQKKRGGPAAGNASASA", "note": "[WN3]", "values": [
      {"measurement": "furin cleavage Z-score", "setting": "7.5 min", "value": "0.322 (inactive)"},
      {"measurement": "furin cleavage Z-score", "setting": "15 min", "value": "-1.02 (inactive)"},
      {"measurement": "furin cleavage Z-score", "setting": "30 min", "value": "0.637 (inactive)"}
    ]},
    {"sequence": "CAQKLETFWAAGNASASA", "note": "[HC1038]", "values": [
      {"measurement": "furin cleavage Z-score", "setting": "7.5 min", "value": 2.24},
      {"measurement": "furin cleavage Z-score", "setting": "15 min", "value": "-0.183 (inactive)"},
      {"measurement": "furin cleavage Z-score", "setting": "30 min", "value": "-1.19 (inactive)"}
    ]},
    {"sequence": "CATPSRCVRIAGNASASA", "note": "[FS-203]", "values": [
      {"measurement": "furin cleavage Z-score", "setting": "7.5 min", "value": "0.645 (inactive)"},
      {"measurement": "furin cleavage Z-score", "setting": "15 min", "value": "-1.67 (inactive)"},
      {"measurement": "furin cleavage Z-score", "setting": "30 min", "value": "-0.417 (inactive)"}
    ]},
    {"sequence": "CATPSRAGRAAGNASASA", "note": "[FS-99]", "values": [
      {"measurement": "furin cleavage Z-score", "setting": "7.5 min", "value": 3.27},
      {"measurement": "furin cleavage Z-score", "setting": "15 min", "value": "3.92 (active)"},
      {"measurement": "furin cleavage Z-score", "setting": "30 min", "value": 2.86}
    ]},
    {"sequence": "CAAASLRAFTAGNASASA", "note": "[HC1537]", "values": [
      {"measurement": "furin cleavage Z-score", "setting": "7.5 min", "value": "-0.944 (inactive)"},
      {"measurement": "furin cleavage Z-score", "setting": "15 min", "value": "-0.499 (inactive)"},
      {"measurement": "furin cleavage Z-score", "setting": "30 min", "value": "-0.478 (inactive)"}
    ]},
    {"sequence": "CATPSRMIRTAGNASASA", "note": "[FS-1425]", "values": [
      {"measurement": "furin cleavage Z-score", "setting": "7.5 min", "value": "4.04 (active)"},
      {"measurement": "furin cleavage Z-score", "setting": "15 min", "value": "5.44 (active)"},
      {"measurement": "furin cleavage Z-score", "setting": "30 min", "value": "5.33 (active)"}
    ]},
    {"sequence": "CALLARGGRAAGNASASA", "note": "[HC1626]", "values": [
      {"measurement": "furin cleavage Z-score", "setting": "7.5 min", "value": 3.15},
      {"measurement": "furin cleavage Z-score", "setting": "15 min", "value": 3.33},
      {"measurement": "furin cleavage Z-score", "setting": "30 min", "value": "3.52 (active)"}
    ]},
    {"sequence": "CAQPARIGRAAGNASASA", "note": "[FS-1152]", "values": [
      {"measurement": "furin cleavage Z-score", "setting": "7.5 min", "value": "5.34 (active)"},
      {"measurement": "furin cleavage Z-score", "setting": "15 min", "value": "7.28 (active)"},
      {"measurement": "furin cleavage Z-score", "setting": "30 min", "value": "7.16 (active)"}
    ]}
  ]
}
